Reference: PubChem BioAssay AID430 (Sanford-Burnham Center for Chemical Genomics, 2006)
The whole screen tested about 63,000 compounds, of which about 1,100 (1.7%) were called active. This is one part of a sample in which actives are shown more often than they occur. Measured potencies and affinities stand elsewhere. Unmarked numbers belong to inactive results. Rule as the data show it: active = cytotoxicity above about 50%; inactive = the rest.

Experiment: HPDE-C7 pancreatic duct cell viability loss – fluorescence, HTS (AID 430);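 also: cells exposed to compound for 48 hours before viability readout; 0% = vehicle and 100% = reference cytotoxic drug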
Conditions: HPDE-C7 pancreatic duct cells viability, at 10 µM, hits give high values

| Compound | cytotoxicity |
| --- | --- |
| COc1ccc(C2C3=C(Nc4ncnn42)c2ccccc2CCC3)cc1 (stereo not given) | -20.3% |
| Cc1ccc(C)c(N2CCN(C(=O)c3ccc(NS(=O)(=O)c4c(C)noc4C)cc3)CC2)c1 | 41.2% |
| COC(=O)c1c(NC(=O)c2ccc(Br)o2)sc(C)c1C | 11% |
| CCC1CCCCN1C(=O)CSc1nnc(-c2ccc(Cl)cc2)o1 (stereo not given) | 1.2% |
| COC(=O)C1=C(N)Oc2cc(C)oc(=O)c2C1c1ccncc1 (stereo not given) | 0.6% |
| Cc1[nH]nc2c1C(C1CC=CCC1)C(C#N)=C(N)O2 (stereo not given) | 0.7% |
| O=C(NC1CCCCC1)N1CCC(n2c(=O)[nH]c3ccccc32)CC1 | -3.9% |
| CCOC(=O)c1c(CN2CCCCC2C)oc2ccc(OC)cc12 (stereo not given) | 3.6% |
| CCS(=O)(=O)c1nnnn1-c1ccccc1S(C)(=O)=O | 33.3% |
| C=CCn1cnc2c(c1=O)c1nc3ccccc3nc1n2/N=C/c1cccc(OC)c1 | 48.5% |
| CCOC(=O)c1c(O)c2c(n(Cc3ccco3)c1=O)CCCC2 | -1.8% |
| CCOC(=O)c1sc(NCCNc2nc(C)c(C(=O)OCC)s2)nc1C | -1.3% |
| CCC(C)[C@@H](NC(=O)OC(C)(C)C)c1nnc(S(=O)(=O)Cc2cccc(C)c2)o1 (stereo not given in full) | 5.7% |
| Cc1ccc(-c2nc3ccccc3o2)cc1NC(=O)c1ccc2c(c1)OCO2 | -10% |
| CCOC(=O)CC(=O)CSc1nc(N)c(C#N)c(-c2ccc(Cl)cc2)c1C#N | 54.7% (active) |
| CCCC1=C(C(=O)OCC)C(c2ccccc2OC)NC(=O)N1 (stereo not given) | -16.5% |
| CCOC(=O)c1[nH]c2c(c1C)C(=O)CC(c1ccc(F)cc1)C2 (stereo not given) | 70.4% (active) |
| Cn1c(Cn2nnc3ccccc32)nnc1SCC(=O)N1c2ccccc2CCc2ccccc21 | -18% |
| Cc1cccc(-n2nnc(C(=O)Nc3ccc(F)cc3)c2N)c1 | 15.2% |
| COc1cccc(C2=CC(c3cccc(OC)c3OC(F)F)n3nnnc3N2)c1 (stereo not given) | -21.2% |
| COc1cccc(-c2cc(C(F)(F)F)nc(N3CCN(c4ccccc4)CC3)n2)c1 | 72.4% (active) |
| O=C(NCCCNC(=O)c1ccccn1)c1ccccn1 | 15.3% |
| c1ccc(C(CN2CCOCC2)c2ccccc2)cc1 | -12% |
| N#CC1=C(N)Oc2cc(N)ccc2C1C1CC=CCC1 (stereo not given) | 59.8% (active) |

| Compound | cytotoxicity |
| --- | --- |
| CCCC(c1nnnn1Cc1ccc(F)cc1)N1CCN(C2CCCCC2)CC1 (stereo not given) | 10.8% |
| CCOC(=O)N1CCC(N2CCN(S(=O)(=O)c3ccc(NC(C)=O)cc3)CC2)CC1 | -12.8% |
| COc1cccc(-c2nc(=S)c3c(n2Cc2ccco2)CCCC3)c1 | -22.8% |
| Cc1ccc(Nc2cc(C)nc3nc(C)nn23)c(C)c1 | -12.6% |
| CSc1ccc(/C=N/n2nnnc2N)cc1 | -10.4% |
| c1ccc(-c2ccc(-c3nc(-c4ccccn4)no3)cc2)cc1 | -4.1% |
| COCC(=O)Nc1nc2n(n1)C(c1ccc(OC)cc1)CC(c1ccc(OC)cc1)N2 (stereo not given) | 2.7% |
| CCOC(=O)c1ccccc1NC(=O)CN1CCC(n2nnc3cc(F)ccc32)CC1 | 13.5% |
| COc1cc(C2=NOC(C(=O)NCc3ccc(F)cc3)C2)cc(OC)c1OC (stereo not given) | 63.4% (active) |
| C=CCn1c(SCC(=O)NCc2ccco2)nc2sc3c(c2c1=O)CCCCC3 | 2.9% |
| COc1ccc(/C=N/n2cnnc2SCc2ccccc2)cc1 | 3.5% |
| COc1ccccc1NC(=O)CN(c1ccc(C)cc1)S(=O)(=O)c1c(C)n[nH]c1C | 4.4% |
| CS(=O)(=O)N(CC(=O)NCCSCc1cccc(Cl)c1)c1ccc2c(c1)OCO2 | 0.9% |
| CN1CCN(C2=NC3(CCCC3)C(C#N)C(=O)N2)CC1 (stereo not given) | 23.5% |
| Cc1cccc(Nc2nc(N)nc(CN3CCN(c4ccccc4)CC3)n2)c1 | -13.2% |
| COc1ccc(/C=N/n2cc(-c3ccccc3)nc2N)cc1 | 65.5% (active) |
| CN(CC(O)COc1ccc(OCC(O)CN(C)C2CCCCC2)cc1)C1CCCCC1 (stereo not given) | 7.7% |
| Nc1c(C(=O)NC2CCCC2)sc2nc(-c3cccs3)ccc12 | 10.5% |
| Cc1cc(C(=O)CSc2nnc(-c3ccccc3)n2C)c(C)n1C | 5.7% |
| COc1ccc(CCN(Cc2nc3ccccc3c(=O)[nH]2)C(=O)c2ccco2)cc1OC | -3% |
| O=C(Nc1ccccc1)c1ccc(S(=O)(=O)NCc2ccco2)cc1 | -0.2% |
| c1ccc2c(c1)oc1c(NCCN3CCOCC3)ncnc12 | 6.2% |
| COc1cccc(CNC(=O)c2cc3oc4ccccc4c3n2C)c1OC | 53.5% (active) |
| CNc1sc(C(=O)c2cccs2)c(N)c1-c1nc2ccccc2s1 | 33.3% |

| Compound | cytotoxicity |
| --- | --- |
| CCCCOc1ccccc1NC(=O)Cn1c(-c2nonc2N)nc2ccccc21 | 55.1% (active) |
| CC(C)Cn1c(CN(Cc2ccccc2)Cc2ccccc2)nc2c1c(=O)n(C)c(=O)n2C | 51.7% (active) |
| Nc1ccc(-n2c(N)c(C(=O)NCc3ccc4c(c3)OCO4)c3nc4ccccc4nc32)cc1 | 26.7% |
| COc1cccc(C2=CC(c3ccc(N(C)C)cc3)n3nnnc3N2)c1 (stereo not given) | -3% |
| CCn1c(SCC#N)nc2c(c1=O)C1(CCCC1)Cc1ccccc1-2 | 41.8% |
| COc1ccc(C2=NOC(C(=O)NCc3ccco3)C2)cc1OC (stereo not given) | 38.7% |
| CC(=O)c1c(C)cc(C)c(CSc2nc(C)cc(=O)[nH]2)c1C | 51.3% (active) |
| O=C(Cn1nnc(-c2ccc(N3CCOCC3)cc2)n1)OC1CCCCC1 | -25.2% |
| COC(=O)c1[nH]c2ccccc2c1NC(=O)CN1CCN(c2cccc(Cl)c2)CC1 | 0.5% |
| C=CCn1c(SCC(=O)NC(=O)NCc2ccco2)nc2sc(C)c(C)c2c1=O | -0.5% |
| Clc1ccccc1CSc1ncccn1 | -5.2% |
| Clc1ccc(OCc2nc(-c3ccccn3)no2)c(Br)c1 | 4.3% |
| O=C(CSc1nc2ccccc2c(=O)n1CCC(=O)N1CCCCC1)NCc1ccccc1 | -24.2% |
| COc1ccccc1N1CCN(C(=O)Nc2cccc(C)c2)CC1 | -2.6% |
| O=C(c1ccc2ccccc2c1)N1CCN(c2ccc(O)cc2)CC1 | 50.3% (active) |
| Cc1nn(CCCNC(=O)C2CCCO2)cc1Br (stereo not given) | -8.3% |
| O=C(Nc1cc(=O)c2ccccc2o1)N1CCCCC1 | -24.9% |
| O=C(C1CCN(S(=O)(=O)c2cccc3cccnc23)CC1)N1CCCC1 | -7.2% |
| CCCCn1c(=O)[nH]c(=O)c2c1nc(COC(=O)c1c(C)noc1C)n2CCC | -7% |
| CC1C(=O)CCC1(C(=O)O)c1ccccc1 (stereo not given) | 9.4% |
| CCC(C)(C)n1nnnc1C(C(C)C)N1CCC(C(N)=O)CC1 (stereo not given) | 5.6% |
| CCC(C(=O)NC1CCCC1)N(C(=O)Cn1nnc(-c2ccc(OC)c(OC)c2)n1)C1CCCCC1 (stereo not given) | -12.1% |
| CCOc1ccc(S(=O)(=O)Nc2cccc(Cl)c2)cc1 | 57.6% (active) |
| N=c1n(CCOc2ccccc2)c2ccccc2n1CCN1CCOCC1 | -22.8% |

| Compound | cytotoxicity |
| --- | --- |
| Cc1[nH]nc2c1C1(CCN(Cc3ccccc3)CC1)C(C#N)=C(N)O2 | -9.5% |
| COc1ccccc1Oc1ccc(S(=O)(=O)N2CCOCC2)cc1S(=O)(=O)N1CCOCC1 | -10.8% |
| COc1ccccc1NC(=O)c1cc(S(=O)(=O)N2CCC3(CC2)OCCO3)ccc1F | 4.8% |
| CCCn1c(SCC(=O)Nc2c(CC)cccc2CC)nnc1C(C)C | -2.4% |
| CCC(=O)Oc1ccc(-c2nc(-c3cccnc3)no2)cc1 | -4.4% |
| CCc1c(C)nc2ncnn2c1N1CCC(C(=O)Nc2cccc(C(C)=O)c2)CC1 | -7.9% |
| Cc1ccc(CC2(O)CC(C)N(C)CC2C)c(C)c1 (stereo not given) | 0.1% |
| O=C1C=C(O)CC(c2ccc(Cl)cc2)C1 (stereo not given) | 31.1% |
| COCCNC(=O)c1ccccc1NC(=O)c1ccc(OC)c(OC)c1 | -2.2% |
| COc1cccc2[nH]c3c(N4CCN(Cc5ccc6c(c5)OCO6)CC4)ncnc3c12 | 47.6% |
| Cc1cc(C)c2nc(N3CCCN(C(=O)c4ccco4)CC3)c(C#N)cc2c1 | 57.4% (active) |
| Nc1c(C(=O)NCCN2CCOCC2)c2nc3ccccc3nc2n1CCc1ccccc1F | 0.5% |
| CN(CCOC(=O)c1ccc2c(c1)OCCO2)Cc1ccccc1 | -14% |
| CCc1c(C)nc(Nc2nc(C)c3cc(OC)ccc3n2)[nH]c1=O | 56.1% (active) |
| Cc1c(C)n(CC(O)CN2CCOCC2)c2ccccc12 (stereo not given) | -0.4% |
| COCCOC(=O)c1[nH]c2c(c1C)C(=O)CC(c1ccco1)C2 (stereo not given) | 60.3% (active) |
| O=C(CSc1ncc(-c2ccc(F)cc2)n1Cc1ccco1)Nc1ccc2c(c1)OCO2 | 72.6% (active) |
| CCCC(=O)Nc1cc(-c2nn(C)c(=O)c3ccccc23)ccc1N1CCCCC1 | -10.2% |
| C=CCn1c(SCn2nnc3ccccc3c2=O)nnc1-c1ccc(F)cc1 | -0.2% |
| CSc1nsc(SCc2ccc(F)cc2)n1 | -4.1% |
| COCC(C)NC(=O)CCS(=O)(=O)c1nc(-c2ccc(OC)cc2)cc(C(F)(F)F)n1 (stereo not given) | 66.1% (active) |
| Nc1c(C(=O)NC2CCCC2)c2nc3ccccc3nc2n1/N=C/c1cccnc1 | 62.6% (active) |
| Cc1cccc(Cn2c(SCCN3CCOCC3)nc3c2c(=O)n(C)c(=O)n3C)c1 | -7.8% |
